Compound activity deposited in PubChem BioAssay by several laboratories.
Sampled rows, rich in hits. Any-hit rate of the full collection: about 1.1%.
BJeLR lethal: MLPCN primary cell-based screen for lethality selective to Ras in HRASV12 cells. BJeLR (HRASV12) viability, CellTiter-Glo ATP luminescence, 48 h. inhibition, % (concentration not given with the values). 0.17% of 300,000 active; in the data active = inhibition above about 50%
PrP UTR inh: inhibition of PrP 5' UTR reporter expression. 0.35% of 340,000 active. inhibition, % (test concentration not listed). cell-based PrP 5' UTR mRNA reporter, plate reader. AID 488862, 2010; in the data active = inhibition above about 52%
MazF activator: activators of E. coli MazEF toxin-antitoxin RNase, primary screen, biochemical, fluorescence, uHTS | Endoribonuclease toxin MazF (Escherichia coli (strain K12)), P0AE70 | FAM/BHQ RNA-DNA oligo cleavage fluorescence, 5 h | activation, % at 20 µM | 0.32% of 350,000 active; in the data active = activation above about 50%
Target sequence (P0AE70 whole entry, looked up): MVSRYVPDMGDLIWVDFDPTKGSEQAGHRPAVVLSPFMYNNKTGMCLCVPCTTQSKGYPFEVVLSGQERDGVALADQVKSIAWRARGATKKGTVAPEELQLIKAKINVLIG
PrPC TRFRET: inhibitors of human cell surface prion protein PrPC, primary screen, cell-based, TR-FRET; TR-FRET read-out; inhibition, % at 13.8 µM; AID 720596, 2013; Major prion protein (Homo sapiens), P04156; 0.43% of 370,000 active; in the data active = inhibition above about 24%
Each line names hits and unclear results; the compound was inactive in the other large screens.

C[C@H]1C(c2ccccc2F)O[C@]2(C[C@H](O)c3ccccc3O2)C[C@@H]1O (stereo partly drawn)	none (no result: BJeLR lethal, PrP UTR inh, MazF activator)
CC(=O)Nc1cccc(C(=O)/C=C/c2ccc(F)cc2)c1	none
C=CCn1c(O)c(N=Nc2ccccc2O)c2ccccc21	MazF activator 311 (no result: BJeLR lethal)
CCN1C(=O)C(=Cc2cccc(OC)c2Oc2ccc([N+](=O)[O-])cc2[N+](=O)[O-])SC1=S	BJeLR lethal 94 (no result: PrP UTR inh)
O=C(CCC1CCCC1)Nc1ccc(C(=O)NCc2cccnc2)cc1	BJeLR lethal 88.8
CC[C@@H](C)[C@H](CNC)NC[C@@H](Cc1cccc2ccccc12)NCCc1cccc(C(F)(F)F)c1	none
CC1CN(C(=O)c2cc3cc([N+](=O)[O-])ccc3oc2=O)CC(C)O1 (stereo not drawn)	none
Cn1nc(-c2ccccc2)c2nc3ccccc3nc21	MazF activator active
Cc1ccc(-n2nnnc2SCC(=O)c2c(N)n(C3CC3)c(=O)[nH]c2=O)cc1C	MazF activator 56.7 (no result: BJeLR lethal)
O=S(=O)(Nc1cc(Sc2cccc3cccnc23)c(O)c2ccccc12)c1ccccc1	BJeLR lethal 125.2 (no result: PrP UTR inh, MazF activator)
O=C(NCC1CCN(C(=O)C(=O)c2cc3ccccc3o2)CC1)c1cccnc1	none (no result: BJeLR lethal, PrP UTR inh, MazF activator)
Cc1cc(-n2c(SCC(=O)NCCC3=CCCCC3)nc3n[nH]c(C)c3c2=N)ccc1Cl	BJeLR lethal 59
CCN(CC)c1ccc(N)cc1	MazF activator 99.2 (no result: BJeLR lethal, PrPC TRFRET)
Cc1c(C(=O)N2CC(C)OC(C)C2)[nH]c2ccc(Br)cc12 (stereo not drawn)	PrPC TRFRET 28
Cc1cccc(Nc2nc(N)nc(CCl)n2)c1C	BJeLR lethal 56 (no result: PrP UTR inh)
O=C(NC1CCCC1)[C@@H]1CCCN1C(=O)[C@@H](NC(=O)N1CCOCC1)c1ccccc1	none (no result: BJeLR lethal, PrP UTR inh, MazF activator)
CC(=O)c1cccc(N=c2scc(-c3ccc(S(=O)(=O)N4CCOCC4)cc3)n2CCO)c1	PrPC TRFRET 24.4
CCOC(=O)CCCNC(=O)OC1CCC12CCC(c1ccccc1)CC2 (stereo not drawn)	none (no result: BJeLR lethal, PrP UTR inh, MazF activator)
O=C(Nc1nc2ncccn2c1-c1ccccc1)C1CC1	none (no result: BJeLR lethal, PrP UTR inh, MazF activator)
Cc1ccc2[nH]c3c(c2c1)CCCC3NC(=O)CCl (stereo not drawn)	BJeLR lethal 60 (no result: PrPC TRFRET)
COc1cc(C(=O)NC2CCCCN(C)C2=O)cc(OC)c1OC (stereo not drawn)	none (no result: BJeLR lethal, PrP UTR inh, MazF activator)
O=C1C=CC2(C=C1)O[C@H](Cc1ccccc1)[C@@H](Cc1ccccc1)O2	PrPC TRFRET 88.9 (no result: BJeLR lethal)
Cc1ccc(S(=O)(=O)c2cc3c(=O)n4ccccc4nc3n(CCc3ccccc3)c2=N)cc1	MazF activator 72
CC(=O)/C=C/n1c(=S)oc2ccccc21	BJeLR lethal 71 (no result: PrP UTR inh)
C=CCNC(=O)c1onc(CSc2ccccc2)c1C(=O)O	none
CN(C)c1ccc(/C=N/NC(=O)c2ccccn2)cc1	none
CC1=C(SCc2ccccc2)C(=O)c2ccccc2C1=O	none (no result: BJeLR lethal)
CNC[C@@H](Cc1ccccc1)NC[C@@H](CC1CCCCC1)NCCCc1ccccc1	BJeLR lethal 92
CCCCCCCCN1C(=O)[C@@H](CC(=O)N2CCOCC2)C[C@@]2(C(=O)OC)C1=C[C@H](C(C)(C)C)O[C@@H]2C	none (no result: BJeLR lethal, PrP UTR inh, MazF activator)
COC(=O)c1ccc(Cn2ccc3ccc(-c4ccc5ccn(Cc6ccc(C(=O)OC)cc6)c5c4)cc32)cc1	none (no result: BJeLR lethal, PrP UTR inh, MazF activator)
Cc1ccc(S(=O)(=O)N2OC(c3ccccc3)C[C@H]2CC=C(c2ccccc2)c2ccccc2)cc1 (stereo partly drawn)	none (no result: BJeLR lethal, PrP UTR inh, MazF activator)
CCN1/C(=C/c2ccc3cc(C)cc(C)c3[n+]2CC)Sc2cc(C)ccc21	none (no result: BJeLR lethal)
COc1ccc(Nc2nc3ccccc3nc2-n2nc(C)cc2C)cc1	MazF activator 178
Cc1cccc2cccnc12	none (no result: BJeLR lethal)
CCOC(=O)[C@]12CCCCC/C=C\1N(CCc1ccc(Cl)cc1)C(=O)[C@H]2CC(=O)NCc1ccc(OC)c(OC)c1	none (no result: BJeLR lethal, PrP UTR inh, MazF activator)
CC(=O)N1c2ccc(S(=O)(=O)N3CCCC(C(=O)Nc4ccc(C)cc4)C3)cc2CC1C (stereo not drawn)	none (no result: BJeLR lethal, PrP UTR inh, MazF activator)
COCCCNC(=O)C(C#N)c1nc2ccccc2nc1N1CCCC1 (stereo not drawn)	MazF activator 739.4
CCOc1ccc(-c2n[nH]c(=S)o2)cc1	none
CC(=O)Nc1cccc(C(=O)/C=C/c2ccc(N(C)C)cc2)c1	MazF activator 145
CC(C)(C)OC(=O)N/N=C/c1ccc(N2CCOCC2)s1	MazF activator 226
Oc1ccccc1-c1ccn[nH]1	none (no result: BJeLR lethal)
CN1C/C(=C/c2ccncc2)C(=O)/C(=C/c2ccncc2)C1	BJeLR lethal 71.8
COc1ccc(NC(=O)CSc2nc3n[nH]c(C)c3c(=N)n2-c2ccc(Cl)c(C)c2)cc1OC	MazF activator 111 (no result: PrPC TRFRET)
NC(=O)c1c(N)[nH]c(C(=O)c2ccccc2)c1-c1ccc(Cl)cc1Cl	none (no result: BJeLR lethal, PrP UTR inh, MazF activator)
Cc1ccc2nc(C(Cl)(Cl)Cl)nc(N/N=C/c3ccc([N+](=O)[O-])cc3)c2c1	MazF activator 55 (no result: BJeLR lethal)
CCOc1ccccc1NC(=O)Cn1cnc2c(cnn2-c2ccc(C)c(C)c2)c1=O	MazF activator 161.8
COc1ccc(/C=C/C(=O)NC(=S)N2CCN(C)CC2)cc1	MazF activator 51
CN(C)c1ccc(C(=O)/C=C/c2ccccc2)cc1	MazF activator 459
C=CC[C@@H](CC/C=C/C=C/CC/C=C\[C@@H]1CSC([C@@H]2C[C@@H]2C)=N1)OC	PrP UTR inh 56 (no result: BJeLR lethal, PrPC TRFRET)
CC(=O)N1C[C@@H](CO)[C@@H]2C[C@H]1c1ccccc1N2C	none (no result: BJeLR lethal, PrP UTR inh, MazF activator)
COC(=O)[C@]12C[C@H](CC(=O)N3CCC(c4ccccc4)CC3)C(=O)N(CCC3=CCCCC3)C1=C[C@H](COCc1ccccc1)O[C@@H]2C	none (no result: BJeLR lethal, PrP UTR inh, MazF activator)
Cc1cc(C(=O)N/N=C/c2ccc(-c3ccc([N+](=O)[O-])cc3C)o2)n[nH]1	MazF activator 75.4
COc1cccc(C(=O)N[C@H](C(=O)N2CCC[C@H]2C(=O)NCc2ccccc2)c2ccccc2)c1	none (no result: BJeLR lethal, PrP UTR inh, MazF activator)
COc1ccc2oc(C(=O)OCC(=O)Nc3cc(S(=O)(=O)N4CCOCC4)ccc3C)c(C)c2c1	MazF activator 61.0
Cc1cccc(C)c1-n1nnnc1SCC(=O)c1c(N)n(C2CC2)c(=O)[nH]c1=O	MazF activator 55.2 (no result: BJeLR lethal)
CN(C)c1ccc(/C=N/NC(=O)c2cnc3ccccc3c2)cc1	MazF activator 189.8
COc1ccc2nc(NC(=O)c3ccoc3C)sc2c1	BJeLR lethal 75.4
CCOc1cc(/C=C2\CN(C)C/C(=C\c3ccc(O)c(OCC)c3)C2=O)ccc1O	BJeLR lethal 61.0
CCCCCCNC(=O)C(C#N)c1nc2ccccc2nc1N1CCCC1 (stereo not drawn)	MazF activator 370.0
O=C(NCc1ccccc1)[C@H]1CCCN1C(=O)[C@H]1CCCN1C(=O)C1CCCCC1	none (no result: BJeLR lethal, PrP UTR inh, MazF activator)
O=C(O)c1cc(-c2cccs2)nc2ccc(F)cc12	none
CC1=NNC(=O)/C1=C\c1cn(-c2ccccc2)nc1-c1ccc(F)cc1	none (no result: PrPC TRFRET)
CCOc1ccc(N2C(=O)CC(Sc3ncccn3)C2=O)cc1 (stereo not drawn)	none
